Pf growth 48h = Primary qHTS for delayed death inhibitors of the malarial parasite plastid, 48 hour incubation | P. falciparum luciferase growth in erythrocytes, 48 h | AID 504832, 2011 | actives 5.9% (n = 310,000) | Potency, µM (doses to about 28.7 µM), inactives show top-dose activity change, negative = inhibition, most hits filed as inhibitors; also: % is scaled to controls: 0 for no effect and ±100 for the full control effect
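Compounds are pin-transferred into medium, infected erythrocytes (2% hematocrit, 0.1% parasitemia final) are added, and plates sit one parasite generation at 37 C in 5% CO2. Detection reagent is then added and luminescence measured.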
Pf growth 96h = Primary qHTS for delayed death inhibitors of the malarial parasite plastid, 96 hour incubation. P. falciparum luciferase reporter growth, 96 h. Potency, µM (titrated, usually from 28.7 µM), for inactives: at the highest dose activity change, negative = inhibition, hits mostly inhibitors. AID 504834, 2011. actives 6.9% (n = 320,000); also: % is scaled to controls: 0 for no effect and ±100 for the full control effect
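Two-generation exposure (96 h) targets delayed-death phenotype. Reporter parasites carrying integrated firefly luciferase, in red cells at 2% hematocrit and 0.05% parasitemia final, kept at 37 C, 5% CO2; luminescence loss indicates inhibition.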
Sm TGR block = qHTS Assay for the Inhibitors of Schistosoma Mansoni Peroxiredoxins | Schistosoma mansoni thioredoxin glutathione reductase (TGR), Q962Y6 | purified TGR, DTNB reduction, TNB absorbance 405 nm | Potency, µM (series often up to 114 µM), for inactives: top-dose activity change, negative = inhibition, actives largely listed as inhibitors | actives 3% (n = 360,000); also: % is scaled to controls: 0 for no effect and ±100 for the full control effect; nearly all actives have a fitted effect of over 60% in size
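First, TGR (20 nM dispensed) and NADPH were mixed with compound. Second, a 15 min room-temperature incubation followed. Third, further NADPH and then DTNB were added to start the reaction. Finally, TNB absorbance was monitored kinetically.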
NS1 inh = qHTS Assay for Inhibitors of Influenza NS1 Protein Function; Potency, µM (series often up to 46.1 µM), without a hit: at the highest dose activity, positive = more growth; actives 0.4% (n = 270,000); calls by dose curve; also: actives are rising curves; nearly all actives have a fitted effect of over 50% in size
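A cell-based growth assay was used: compounds that relieve NS1-induced slow growth of budding yeast raise OD600. Assay medium was yeast nitrogen base with ammonium sulphate and -URA supplement, pH 6.0, with 2% galactose.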
AMA1-RON2 inh = qHTS for Inhibitors of AMA1-RON; Towards Development of Antimalarial Drug Lead: Primary Screen. AID 720542, 2013. Potency, µM (doses to about 58.2 µM), inactives show top-dose activity change, negative = inhibition, actives largely listed as inhibitors. Plasmodium falciparum AMA1 (3D7) - RON2 peptide interaction. actives 0.2% (n = 360,000). AlphaScreen AMA1-biotinylated RON2 peptide binding;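 also: 0% = vehicle wells and -100% = peptide control; nearly all actives have a fitted effect of over 45% in size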
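AMA1 (3D7) with his tag at 25 nM final met compounds first, then biotinylated RON2 peptide at 25 nM; detection used donor plus acceptor beads, 10 µg/mL apiece, read by AlphaScreen after 30 min at room temperature.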
* marks the source's active call; other numbers are inactive results; ? = inconclusive; . = no result given. An excerpt weighted towards active compounds, which were near 11% of everything screened. Unless noted, calls follow the shape of the dose curve; as a rule, active = well fitted curve in the direction sought with a large enough effect; inconclusive = small, poorly fitted or top-dose-only effect, or another doubt; inactive = no such curve, though single readings can be large; an effect the other way counts as inactive or inconclusive. Potency is read from the fitted curve at half-maximal effect.

SMILES	Pf growth 48h	Pf growth 96h	Sm TGR block	NS1 inh	AMA1-RON2 inh
COc1ccc2cc(/C=C/C(=O)c3ccco3)c(Cl)nc2c1	?	.	45µM*	-4%	.
CCOC(=O)Nc1ccc2c(c1)N(C(=O)N(C)C)c1ccccc1CC2	?	-1%	15%	-14%	-9%
COc1ccc(CNC(=O)c2cccc3c(-c4cnn(C)c4)coc23)cc1OC	.	.	.	.	5%
C[C@@H]1CN([C@@H](C)CO)C(=O)c2cc(NS(=O)(=O)c3ccc(Cl)cc3)ccc2O[C@H]1CN(C)Cc1ccncc1	.	.	.	.	-2%
CCN1C(C(=O)c2ccccc2)=C(OC(=O)COc2ccccc2)c2ccccc2S1(=O)=O	.	.	16µM*	.	.
Cc1ccc(CNC(=O)C2c3ccccc3C(=O)N(C)C2c2c[nH]c3ccccc23)o1 (stereo not given)	?	17%	50µM*	-13%	-4%
C=CCNC(=O)C(C)N1c2cccc3cccc(c23)S1(=O)=O (stereo not given)	-1%	53%	-1%	7%	-6%
CCCNC(=O)c1cc2c(c(-c3cccc(-c4ccccc4F)c3)n1)[C@@H](CCO)N(C(=O)CC1CC1)C2	.	.	.	.	7%
COc1ccc(CCC2CCNCC2)cc1	-22%	4%	0%	-1%	6%
CCCn1c(C(C)Nc2nc(-c3ccc(C)cc3)cs2)nc2ccccc21 (stereo not given)	?	9.3µM*	2%	16%	32%
COc1cc(NC(=O)C(C)N2CCN(C(=O)C3CC3)CC2)cc(OC)c1 (stereo not given)	-4%	?	0%	.	4%
CCOC(=O)c1ccc(-c2ccc(CO)o2)cc1	124%	101%	35µM*	-37%	-9%
CCOc1ccc2cc(-c3nnc(Nc4ccc(C)cc4)s3)c(=O)oc2c1	.	.	0%	.	.
Cc1ccc(-n2c3c(cc(C(=O)NC4CCSC4=O)c2=O)C(=O)CCC3)cc1 (stereo not given)	5%	-5%	79µM*	1%	8%
O=C1c2ccccc2C(=O)N1CC(O)Cn1nnc2ccccc21 (stereo not given)	-3%	9.3µM*	3%	3%	-4%
CC(Sc1nc2nn(-c3ccccc3)c(=O)c-2c2n1CCCCC2)C(N)=O (stereo not given)	-16%	.	-13%	0%	3%
COc1ccc(CNC(=O)CCC(=O)Nc2cccnc2)cc1	0%	14%	1%	19%	9%
COc1ccc(/C=N/NC2=NS(=O)(=O)c3ccccc32)cc1OC(C)=O	?	8%	-2%	-1%	47%
O=C(Nc1ccc(Cl)c(S(=O)(=O)N2CCOCC2)c1)c1ccccn1	-20%	-24%	9%	1%	-22%
Cc1ccc(C2CC(=O)N3CN(Cc4ccco4)CSC3=C2C#N)cc1 (stereo not given)	?	?	0%	-7%	5%
CC(=O)c1cccc(NC(=O)c2ccc(N(C)S(=O)(=O)c3ccc(C)cc3)cc2)c1	?	8.3µM*	4%	14%	27%
N=c1c(S(=O)(=O)c2ccc(Cl)cc2)cc2c(=O)n3ccccc3nc2n1CCc1ccccc1	?	-3%	-1%	6%	.
CCC1=C(OC(=O)N(CC)CC)N2C(=O)OC(=NCCOC)[C@]2(Cc2ccccc2)[C@H]2C1=CC[C@H]1C(=O)N(C)C(=O)[C@H]12	10µM*	?	-12%	4%	12%
COc1ccc2[nH]c(C)c(C(=O)CN(C)CC3OCCO3)c2c1	2%	11%	25µM*	11%	-6%
CC(c1ccccc1)n1c(N2CCNCC2)nc2c1c(=O)[nH]c(=O)n2C (stereo not given)	8.3µM*	12%	?	3%	17%
SMILES	Pf growth 48h	Pf growth 96h	Sm TGR block	NS1 inh	AMA1-RON2 inh
COC(=O)c1cc2sccc2n1CC(=O)N1CCCc2ccccc21	?	?	-16%	-12%	-7%
COc1ccc(NC(=O)c2ccc(Br)c(S(=O)(=O)N3CCOCC3)c2)cc1	?	0%	8%	3%	-3%
C=CCNC(=O)/C(C#N)=C/c1c(N(Cc2ccccc2)Cc2ccccc2)nc2ccccn2c1=O	5.2µM*	9.3µM*	-7%	?	0%
Cc1cc(C)cc(NC(=O)c2cc(S(=O)(=O)N3CCOCC3)cn2C)c1	.	.	4%	.	.
COc1cc(C(=S)N2CCOCC2)ccc1OS(=O)(=O)c1ccc(NC(C)=O)cc1	14%	20%	-5%	-1%	3%
O=C(NNC(=O)C(O)(c1ccccc1)c1ccccc1)C1CC1	9%	3%	9%	6%	16%
COc1cc(OC)c(OC)cc1CN1CCc2nc(N3CCN(c4ncccn4)CC3)ncc2C1	.	.	22µM*	.	.
C=CCn1c(SCC(=O)NCc2ccc3c(c2)OCO3)nc2scc(-c3ccccc3)c2c1=O	?	?	10%	-5%	8%
CCN(CC(O)Cn1c2ccccc2c2ccccc21)S(=O)(=O)c1ccc(F)cc1 (stereo not given)	.	13µM*	2%	8%	-7%
CCOC(=O)CC1COCCN1C(=O)c1ccc2oc(Cc3ccccc3)nc2c1 (stereo not given)	-20%	4%	5%	0%	3%
CCc1ccc2c(COC(=O)C3CSC4(C)CCC(=O)N34)cc(=O)oc2c1 (stereo not given)	12%	?	2%	.	-6%
Cc1ccc(-n2nnnc2SCC(=O)N2CCc3ccccc3C2)cc1	-12%	1%	-18%	-68%	-7%
CCN(CC)CCNC(=O)CS(=O)Cc1nc(-c2ccccc2Cl)oc1C (stereo not given)	2%	10µM*	?	0%	-2%
Cc1cccnc1NC(=O)CCCN1C(=O)c2ccccc2C1=O	-19%	.	0%	-17%	-6%
CC1CCCC(C)N1C(=O)CN1c2cccc3cccc(c23)S1(=O)=O (stereo not given)	.	.	.	.	-27%
COc1ccc2c(c1)CCc1c(C(=O)Nc3c(C)nn(Cc4ccccc4C)c3C)noc1-2	.	.	-2%	.	.
O=C(Nc1ncccc1O)c1ccc(Oc2ccccc2)cc1	-27%	-24%	-15%	-100%	59%
COc1ccc2c(c1)[nH]c1c(=O)n(/N=C/c3ccc(OC)c(CN4CCCC4)c3)cnc12	4.1µM*	?	-7%	3%	-13%
O=C(Oc1cc(=O)oc2c1c(=O)n1c3c(cccc23)CC1)c1ccc(F)cc1	11%	-27%	25µM*	-46%	?
Cc1ccc(C(NC(=O)c2cccc(S(=O)(=O)N3CCN(C)CC3)c2)c2ccccc2)cc1 (stereo not given)	15µM*	?	9%	.	-8%
Clc1cccc(N/N=C/c2ccncc2)c1	2.6µM*	-20%	-2%	-23%	-18%
Cc1ccc(S(=O)(=O)C(CNC(=O)c2c(F)cccc2F)c2ccco2)cc1 (stereo not given)	.	.	-13%	.	.
